{"source": "PubChem BioAssay AID1347076", "about": "(National Center for Advancing Translational Sciences (NCATS), 2019)", "note": "Screen size: about 400,000 compounds; about 13,000 (3.2%) were called active. About 18% were inconclusive and are not listed. The full list was thinned out, with actives kept by preference. Unmarked numbers belong to inactive results. The call rests on the fitted dose curve; in most records, active means well fitted cell-killing curve with a large enough effect; inconclusive means small, poorly fitted or top-dose-only effect, or effect the other way; inactive means flat fitted curve, though single readings scatter. On the % scale 0 is the no-effect control and ±100 the full control effect; potency means the concentration at half of the fitted maximal effect."}
{"assay": "qHTS assay for MDR1-selective chemotherapeutics: Primary screen using the drug-selected MDR subline cells KB-V1; further: nearly all actives have a fitted effect of over 60% in size", "conditions": "KB-V1 MDR cells viability, CellTiter-Glo, 72 h; series mostly up to 46.1 µM; activity change, negative = cytotoxicity: at the top concentration", "outline": "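Cytotoxicity via CellTiter-Glo luminescence after 72 h compound exposure at 37 degrees C. Cells: drug-selected KB-V1 line, DMEM phenol-red free plus 10% FBS. Compounds tested at multiple concentrations; normalized data fitted to concentration-effect curves.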", "units": {"activity change, negative = cytotoxicity": "%"}}
{"compound": "Cn1c(=O)c2cc(NC(=O)NCCc3cccs3)ccc2n1Cc1cccc(C(F)(F)F)c1", "activity change, negative = cytotoxicity": 2.61}
{"compound": "Cc1ccccc1NC(=O)NNC(=O)OC(C)(C)C", "activity change, negative = cytotoxicity": 15.7}
{"compound": "CC1(C(=O)NS(=O)(=O)c2ccccc2)CCN1C(=O)C1CCCCC1", "note": "(stereo unspecified)", "activity change, negative = cytotoxicity": 3.98}
{"compound": "CC1(C(=O)NCc2ccco2)Cc2c(-c3ccc4c(c3)OCO4)ccnc2O1", "note": "(stereo unspecified)", "Potency": "2.59 µM (active)"}
{"compound": "CCOc1cccc(-c2nn3c(-c4ccccn4)nnc3s2)c1", "Potency": "5.17 µM (active)"}
{"compound": "CC(=O)Nc1ccc(N2CCOCC2)c(C(=O)Nc2cccc(C)c2)c1", "activity change, negative = cytotoxicity": -4.2}
{"compound": "COc1ccc2c(c1)C=C(C(=O)NCc1cc(Br)ccc1OC)CO2", "activity change, negative = cytotoxicity": 7.07}
{"compound": "CCN(CC(=O)Nc1ccc(NC(C)=O)cc1)C(=O)C1CC(=O)N(c2ccc3c(c2)OCCO3)C1", "note": "(stereo unspecified)", "activity change, negative = cytotoxicity": 24.5}
{"compound": "O=C(Nc1ccc(C(=O)O)cc1)/C(=C\\c1ccccc1)NC(=O)c1ccc(Br)cc1", "activity change, negative = cytotoxicity": 2.86}
{"compound": "CS(=O)c1ccc(/C=C2\\C=Cc3ccccc32)cc1", "note": "(stereo unspecified)", "activity change, negative = cytotoxicity": 0}
{"compound": "Cc1cccc(-n2ccnc2SCC(=O)Nc2cc(C(F)(F)F)ccc2Cl)c1", "activity change, negative = cytotoxicity": -2.14}
{"compound": "CC1CCN(C(=O)c2ccc(CSc3ccc(Cl)cc3)cc2)CC1", "Potency": "18.4 µM (active)"}
{"compound": "CC(NC(=O)CC1SC(N)=NC1=O)c1ccccc1", "note": "(stereo unspecified)", "activity change, negative = cytotoxicity": -19}
{"compound": "COc1ccc(CN(C(=O)c2cccs2)c2nccs2)cc1OC", "activity change, negative = cytotoxicity": -25.9}
{"compound": "COC(=O)[C@]12CCCCC=C1N(Cc1ccco1)C(=O)[C@H](CC(=O)NCC1CCCCC1)C2", "activity change, negative = cytotoxicity": 6.39}
{"compound": "Cc1noc(C)c1NC(=O)N(C)C[C@@H]1Oc2cc(Br)ccc2S(=O)(=O)N([C@@H](C)CO)C[C@H]1C", "activity change, negative = cytotoxicity": 12.1}
{"compound": "CC1CCCN(CC(O)COCc2ccccc2)C1", "note": "(stereo unspecified)", "activity change, negative = cytotoxicity": 6.78}
{"compound": "Cc1ccc(C)c(N2CCN(C(=O)CCCCn3c(=O)[nH]c4ccccc4c3=O)CC2)c1", "Potency": "6.51 µM (active)"}
{"compound": "CCN(CC)C(=O)C1CCCN(Cc2cccc(Cl)c2)C1", "note": "(stereo unspecified)", "activity change, negative = cytotoxicity": -18.5}
{"compound": "CCCCc1ccc(S(=O)(=O)NC(=O)C2(C)CCN2C(=O)c2ccccc2)cc1", "note": "(stereo unspecified)", "activity change, negative = cytotoxicity": -1.95}
{"compound": "COc1ccc(Sc2ccc(NC(=O)c3cccc(Cl)c3)cc2C#N)cc1", "activity change, negative = cytotoxicity": 2.24}
{"compound": "COc1ccc(CNC(=O)[C@H](Cc2c[nH]c3ccccc23)NC(C)=O)cc1OC", "activity change, negative = cytotoxicity": -5.89}
{"compound": "CCOc1ccccc1NC(=O)Cc1cccs1", "activity change, negative = cytotoxicity": -27.2}
{"compound": "C[C@@H]1CN([C@@H](C)CO)C(=O)c2cc(Br)cnc2O[C@@H]1CN(C)C(=O)C1CCCCC1", "activity change, negative = cytotoxicity": -14.1}
{"compound": "CCOC(=O)[C@]12CCC=C1N(Cc1ccco1)C(=O)[C@H](CC(=O)N1CCSCC1)C2", "activity change, negative = cytotoxicity": -25.8}
{"compound": "CCN(CC)c1ncnc2c1ncn2[C@H]1CN(Cc2cccs2)C[C@@H](CO)O1", "activity change, negative = cytotoxicity": 1.22}
{"compound": "CC(C)(C)OC(=O)N1CCC(c2c(C(=O)Nc3ccc4c(c3)OCO4)cnn2-c2ccccc2)CC1", "activity change, negative = cytotoxicity": -13.9}
{"compound": "Cc1ccc(OCC(=O)Nc2ccccc2C(=O)NC2CC2)cc1", "Potency": "8.2 µM (active)"}
{"compound": "Cc1cc(Br)ccc1NC(=O)CCCOc1cc(=O)n(C)c2ccccc12", "activity change, negative = cytotoxicity": -28.2}
{"compound": "Cc1ccc(-c2c(N)nc3ncccn23)cc1", "Potency": "inactive"}
{"compound": "CCc1oc(-c2ccc(OC)cc2)c(C(=O)OCCCCCO)c1C(C)OCCO", "note": "(stereo unspecified)", "activity change, negative = cytotoxicity": 2.82}
{"compound": "C#CCN(C[C@H]1[C@H](OC(=O)NC2CCCC2)[C@H](OC(=O)NC2CCCC2)C[C@H]2C(=O)N(c3ccccc3)C(=O)[C@@H]12)S(=O)(=O)c1ccc(C)cc1", "activity change, negative = cytotoxicity": 11.7}
{"compound": "CCC(=O)Nc1sc(C(=O)Nc2ccccc2)c(C)c1C(=O)OC", "activity change, negative = cytotoxicity": -14.2}
{"compound": "O=S1(=O)C[C@@H](N2CCN(CCO)CC2)[C@H](COCc2ccccc2)N1", "activity change, negative = cytotoxicity": -9.39}
{"compound": "COc1ccc(-c2c(C)cc3oc(=O)cc(-c4ccccc4)c3c2C)cc1F", "activity change, negative = cytotoxicity": -36}
{"compound": "Cc1cccc(CNC(=O)c2cnc3sc(N4CCCCC4)nn3c2=O)c1", "activity change, negative = cytotoxicity": 0}
{"compound": "Clc1ccccc1Nc1nc(NCc2cccs2)nc2ccsc12", "activity change, negative = cytotoxicity": -0.485}
{"compound": "Cc1[nH]n(-c2cccc(Cl)c2)c(=O)c1/C=N/n1c(C)nc2ccccc2c1=O", "Potency": "7.31 µM (active)"}
{"compound": "O=C(NNC(=O)c1ccccc1O)c1ccccc1O", "Potency": "0.517 µM (active)"}
{"compound": "CCn1c(SCC(=O)Nc2ccc(C)cc2)nc2nc3c(cc2c1=O)CCCC3", "Potency": "0.651 µM (active)"}
{"compound": "COc1cccc(NC(=O)Nc2ccc(F)cc2)c1", "activity change, negative = cytotoxicity": -8.98}
{"compound": "CC(=O)/C(=N\\Nc1ccc(Cl)cc1Cl)Sc1cccc2cccnc12", "Potency": "18.4 µM (active)"}
{"compound": "O=[N+]([O-])c1ccc(S(=O)(=O)N2CCN(c3nc(-c4ccccc4)nc4ccccc34)CC2)cc1", "activity change, negative = cytotoxicity": 0}
{"compound": "CC(CNC(=O)c1nnc(Cc2cccc(F)c2)o1)c1ccccc1", "note": "(stereo unspecified)", "activity change, negative = cytotoxicity": 0}
{"compound": "O=C(CN1CCN(S(=O)(=O)c2ccc(Cl)s2)CC1)NCc1ccc(Cl)cc1", "Potency": "3.66 µM (active)"}
{"compound": "CC(NC(=O)Cn1cc(C(F)(F)F)cc(Cl)c1=O)c1ccccc1", "note": "(stereo unspecified)", "activity change, negative = cytotoxicity": -0.457}
{"compound": "O=C(CCCn1c(SCC(=O)c2ccc(F)cc2)nc2ccccc2c1=O)NCc1ccco1", "Potency": "5.8 µM (active)"}
{"compound": "COc1ccc(C2CC(c3cccs3)=NN2C(=O)CCC(=O)O)cc1OC", "note": "(stereo unspecified)", "activity change, negative = cytotoxicity": 13.5}
{"compound": "O=C(OCC(=O)N1CCCCCC1)c1cccc(Cl)c1Cl", "activity change, negative = cytotoxicity": 1.14}
{"compound": "COc1ccc(-c2c(C)cc3oc(=O)cc(-c4ccccc4)c3c2C)cc1OC", "activity change, negative = cytotoxicity": 0.0002}
{"compound": "CN(C)C(=O)COC(=O)c1cccc(S(=O)(=O)N2CC3(C)CC2CC(C)(C)C3)c1", "note": "(stereo unspecified)", "activity change, negative = cytotoxicity": -7.77}
{"compound": "O=C(NC(Nc1nc2ccc([N+](=O)[O-])cc2s1)(C(F)(F)F)C(F)(F)F)c1ccccc1", "Potency": "0.517 µM (active)"}
{"compound": "O=C1O/C(=C\\c2ccc(O)cc2)C(O)=C1c1ccc(O)cc1", "activity change, negative = cytotoxicity": -8.38}
{"compound": "COc1ccc(Cl)cc1NC(=O)c1cccc(N2C(=O)C3CC=CCC3C2=O)c1", "note": "(stereo unspecified)", "activity change, negative = cytotoxicity": 3.02}
{"compound": "Cc1ccc2nc(-c3ccco3)c(Cc3cccc(Cl)c3)n2c1", "activity change, negative = cytotoxicity": 1.67}
{"compound": "CCOc1ccccc1N1CCN(C(=O)c2ccc3[nH]c(C)c(C)c3c2)CC1", "Potency": "6.51 µM (active)"}
{"compound": "COc1ccc(-c2c(C#N)cnc(C)c2C)c(O)c1OC", "activity change, negative = cytotoxicity": 12}
{"compound": "CC(OC(=O)c1ccc(NC(=O)CC#N)cc1)C(=O)Nc1ccc(S(=O)(=O)N2CCCC2)cc1", "note": "(stereo unspecified)", "activity change, negative = cytotoxicity": -7.06}
{"compound": "COc1cc(OC)c(C(=O)Nc2ccc(N(C)C)cc2)cc1OC", "activity change, negative = cytotoxicity": -28.8}
{"compound": "O=C(C1CCN(S(=O)(=O)c2ccc(Br)s2)CC1)N1CCN(C2CCCCC2)CC1", "Potency": "inactive"}
{"compound": "COCOCCn1cc(CN2CCS(=O)(=O)N(Cc3ccc(-c4cccc(N(C)C)c4)cc3)C(CC(C)C)C2=O)nn1", "note": "(stereo unspecified)", "activity change, negative = cytotoxicity": 11.8}
{"compound": "COCCCNC(=O)CNC(=S)N(Cc1cc(OC)c(OC)c(OC)c1)C1CCCC1", "Potency": "20.6 µM (active)"}
{"compound": "Cc1ccccc1C#CC1=CC(=O)CC(C)(C)C1", "activity change, negative = cytotoxicity": 20.2}
{"compound": "Cc1c(NC(=O)COC(=O)/C=C/c2cccc(F)c2)c(=O)n(-c2ccccc2)n1C", "activity change, negative = cytotoxicity": 6.17}
{"compound": "CC(=O)Nc1ccc(CNc2nc(NCCN(C)C)nc3cc(-c4ccccc4)sc23)cc1", "activity change, negative = cytotoxicity": 16.7}
{"compound": "Cc1ccc(-c2nn(CCC(=O)Nc3ccc(OC(F)(F)F)cc3)c(=O)c3ccccc23)cc1", "activity change, negative = cytotoxicity": -14.4}
